Assay results from PubChem BioAssay (NCATS).
Values joined by “and” are separate entries in the source; they are usually repeats but may differ in a detail not shown here. Equal entries are not always repeated. Results filed as inconclusive are left out. Active and inactive are the calls of the source. Unless noted, calls follow the shape of the dose curve; as a rule, active = well fitted curve in the direction sought with a large enough effect; inconclusive = small, poorly fitted or top-dose-only effect, or another doubt; inactive = no such curve, though single readings can be large; an effect the other way counts as inactive or inconclusive.

What was measured:
[1] = Cellular Toxicity (caspase-3) BJ (AID 658); details: BJ fibroblasts, luminescence, normalized: DMSO 0%, staurosporine 100%; series mostly up to 91.7 µM
Summary of the method: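 Luminescent aminoluciferin-substrate cleavage reports caspase 3/7 activity in normal human BJ fibroblasts after 16 hr compound exposure at 37 °C. Normalized to DMSO (basal) and 10 uM staurosporine (100%); AC50 from Hill fit of concentration-response.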

[2] = Cellular Toxicity (caspase-3) MRC-5 (AID 659); details: MRC-5 cells, luminescence, normalized: DMSO 0%, 10 µM staurosporine 100%; series mostly up to 91.7 µM
Summary of the method: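 Luminescence from caspase-cleaved aminoluciferin substrate (Caspase-Glo 3/7, 1 hr RT) reports caspase 3/7 activity in MRC-5 lung fibroblasts after 16 hr compound exposure. Normalized to DMSO basal and 10 uM staurosporine as 100%; AC50 from Hill fits.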

[3] = Cellular Toxicity (caspase-3) Mesangial (AID 660); details: mesangial cells, normalized: DMSO 0%, 100 µM tamoxifen 100%; series mostly up to 91.7 µM;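 also: combined caspase 3 and 7 activity read by Caspase-Glo luminescence; cells exposed to compound for 16 h before the caspase read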
Summary of the method: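 Human renal glomerular mesangial cells, 1000/well, 5 h at 37 C before 16 h compound treatment. Caspase-Glo 3/7 luminescence after 20 min; normalized to DMSO and 100 uM tamoxifen, AC50 from Hill fit.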

[4] = Cellular Toxicity (caspase-3) SK-N-SH (AID 661); details: SK-N-SH caspase-3 activation, qHTS, DMSO as zero, staurosporine as full; series mostly up to 91.7 µM
Summary of the method: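 Human SK-N-SH neuroblastoma cells, 1500/well, were exposed to compounds for 16 hours at 37 °C. Caspase-Glo 3/7 luminescence was normalized to DMSO (basal) and 10 uM staurosporine (100%), and AC50 came from a Hill fit.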

[5] = Cellular Toxicity (caspase-3) H-4-II-E (AID 663); details: H-4-II-E rat hepatoma; Potency: caspase-3 activation; series mostly up to 92.2 µM;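 also: cells exposed to compound for 16 hr before readout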
Summary of the method: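 Luminescence from caspase-cleaved aminoluciferin substrate, read 20 min after reagent addition, reports caspase 3/7 activation in rat H-4-II-E cells after 16 hr compound exposure. Normalized to DMSO (basal) and 100 uM tamoxifen (100%); AC50 from Hill fits.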

[6] = Cellular Toxicity (caspase-3) Hek293 (AID 664); details: HEK293 caspase-3 activation, DMSO = 0%, 100 µM tamoxifen = 100%; series mostly up to 92.2 µM;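 also: cells exposed to compound for 16 h at 37 °C before readout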
Summary of the method: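 HEK293 cells in complete medium treated 16 h at 37 °C, then Caspase-Glo 3/7 luminescence read after 20 min at room temperature. Normalized to DMSO and 100 uM tamoxifen; AC50 from Hill fit of concentration-response.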

[7] = Cellular Toxicity (caspase-3) N2a (AID 665); details: N2a cells, luminescence, normalized: DMSO 0%, 10 µM staurosporine 100%; series mostly up to 92.2 µM;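 also: compound exposure lasted 16 h at 37 °C before readout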
Summary of the method: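 Mouse N2a neuroblastoma cells, 1500 per well, treated 16 h at 37 °C in complete medium; caspase-3/7 activity by Caspase-Glo luminescence after 1 h. Normalized to DMSO and 10 uM staurosporine; AC50 from Hill fits.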

[8] = Cellular Toxicity (caspase-3) Renal Proximal Tubule (AID 667); details: renal proximal tubule cells, primary cells freshly taken from rat, solvent-only wells 0%, staurosporine 100%; series mostly up to 91.7 µM;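 also: cells exposed to compound for 16 hours at 37 °C before detection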
Summary of the method: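 Luminescent caspase 3/7 signal from peptide-aminoluciferin cleavage measures apoptosis in freshly isolated rat kidney proximal tubule cells after 16 h compound exposure. Concentration-response data are normalized to DMSO and 10 uM staurosporine, and AC50 values come from Hill equation fits.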

[9] = Cell Viability - LYMP1-002 - Assay at 16 hr (AID 948); details: LYMP1-002 lymphoblastoid cell viability; series mostly up to 92.2 µM;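 also: 0% = DMSO alone and full effect = 92 µM tetraoctylammonium bromide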
Summary of the method: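 LYMP1-002 human lymphoblastoid cells, 2500/well; 5 hr 37 C; cpd 16 hr 37 C; CellTiter-Glo 30 min RT; luminescence (ATP). Concentration-response, Hill-fit AC50. Pos ctrl tetraoctylammonium bromide.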

[10] = MultiTox-Fluor Cytotoxicity Assay - LYMP1-003 - Live Cells (AID 962); details: LYMP1-003 lymphoblastoid cells, MultiTox-Fluor live-cell protease fluorescence; series mostly up to 92.2 µM;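 also: 0% = DMSO only and full loss = 92 µM tetraoctylammonium bromide; cytotoxic hits lower the live-cell protease signal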
Summary of the method: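 LYMP1-003 lymphoblastoid cells, 2500/well in complete medium, treated 16 h at 37 C; live-cell protease cleavage of GF-AFC read by fluorescence (Ex/Em 405/510) after 60 min reagent; AC50 from Hill fits of concentration-response.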

[11] = Cell Viability - LYMP1-003 - Assay at 40 hr (AID 964); details: LYMP1-003 lymphoblastoid viability; series mostly up to 92.2 µM; also: % is scaled to controls: 0 for no effect and ±100 for the full control effect; nearly all actives have a fitted effect of over 60% in size
Summary of the method: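 LYMP1-003 human lymphoblastoid cells, 2500/well, preincubated 5 h at 37 C, then treated with compound for 40 h at 37 C. Intracellular ATP read by CellTiter-Glo luminescence after 30 min at room temperature; AC50 from Hill-equation fits.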

[12] = Cell Viability - LYMP2-003 (AID 965); details: LYMP2-003 lymphoblastoid cell viability; series mostly up to 92.2 µM;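 also: cells exposed to compounds for 24 h before reading; 0% = DMSO only and full effect = 92 µM tetraoctylammonium bromide; nearly all actives have a fitted effect of over 50% in size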
Summary of the method: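 CellTiter-Glo luminescence (cellular ATP) after 24 h compound exposure at 37 C in complete medium; 2500 cells/well, 5 h settling beforehand. Concentration-response fitted to standard Hill equation for AC50. Tetraoctylammonium bromide served as positive control.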

[13] = Cell Viability - LYMP2-005 (AID 967); details: LYMP2-005 lymphoblastoid cell viability; series mostly up to 92.2 µM;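 also: plate controls were DMSO only for no effect and 92 µM tetraoctylammonium bromide control for full effect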
Summary of the method: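 Steps: seed 2500 LYMP2-005 cells/well, incubate 5 h at 37 C, add compound, incubate 24 h at 37 C, add CellTiter-Glo, wait 30 min at RT, read luminescence. Concentration-response data fitted to Hill equation for AC50.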

[14] = Cell Viability - LYMP2-011 (AID 969); details: LYMP2-011 lymphoblastoid cells viability; series mostly up to 92.2 µM;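 also: 0% = DMSO only and full inhibition = 92 µM tetraoctylammonium bromide; nearly all actives have a fitted effect of over 60% in size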
Summary of the method: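 2500 cells/well in complete medium, compound-treated 24 h at 37 C. Viability read as intracellular ATP by CellTiter-Glo luminescence after 30 min at room temperature. AC50 from Hill fits of qHTS concentration-response data.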

[15] = Cell Viability - LYMP2-013 (AID 970); details: LYMP2-013 lymphoblastoid cells viability; series mostly up to 92.2 µM;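 also: 0% = DMSO only and full inhibition = tetraoctylammonium bromide control; nearly all actives have a fitted effect of over 55% in size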
Summary of the method: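 Human lymphoblastoid LYMP2-013 cells, 2500/well, treated 24 h at 37 C in complete medium; viability as intracellular ATP by CellTiter-Glo luminescence after 30 min. AC50 from Hill fits of qHTS concentration-response.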

[16] = Cell Viability - LYMP2-017 (AID 972); details: LYMP2-017 lymphoblastoid cell viability; series mostly up to 92.2 µM; also: % is scaled to controls: 0 for no effect and ±100 for the full control effect; nearly all actives have a fitted effect of over 55% in size
Summary of the method: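 LYMP2-017 human lymphoblastoid cells (2500/well) settled 5 hr at 37 C, then exposed to compound 24 hr at 37 C in complete medium. Viability taken as intracellular ATP by CellTiter-Glo luminescence after 30 min at RT; AC50 from Hill fits.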

[17] = Cell Viability - LYMP2-019 (AID 973); details: LYMP2-019 lymphoblastoid cell line viability; series mostly up to 92.2 µM;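 also: 0% = DMSO alone and full effect = 92 µM tetraoctylammonium bromide; nearly all actives have a fitted effect of over 55% in size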
Summary of the method: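 Human lymphoblastoid LYMP2-019 cells (2500/well) preincubated 5 h at 37 C, then treated 24 h at 37 C in complete medium. Viability by CellTiter-Glo ATP luminescence after 30 min at room temperature; AC50 from Hill fits.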

[18] = Cell Viability - LYMP2-023 (AID 975); details: LYMP2-023 lymphoblastoid cell viability; series mostly up to 92.2 µM;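 also: cellular ATP measured by luciferase luminescence as viability proxy; plate controls were DMSO only for no effect and 92 µM tetraoctylammonium bromide control for full effect; nearly all actives have a fitted effect of over 55% in size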
Summary of the method: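 LYMP2-023 human lymphoblastoid cells, 2500/well, preincubated 5 hr at 37 C, then compound-treated 24 hr at 37 C in complete medium. CellTiter-Glo luminescence (ATP) after 30 min at room temperature; AC50 from Hill-equation fits; tetraoctylammonium bromide positive control.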

[19] = Cell Viability - LYMP2-025 (AID 976); details: LYMP2-025 lymphoblastoid cell viability; series mostly up to 92.2 µM;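 also: plate controls were DMSO only for no effect and tetraoctylammonium bromide control for full effect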
Summary of the method: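 Human lymphoblastoid LYMP2-025 cells, 2500/well, exposed 24 h at 37 C in complete medium in 1536-well qHTS. Viability as cellular ATP by CellTiter-Glo luminescence; AC50 from Hill fits of concentration-response data.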

[20] = qHTS assay for small molecule agonists of the antioxidant response element (ARE) signaling pathway measured by Nrf2-dependant transcriptional activity - cell viability counter screen (AID 720653; active = well fitted curve in the direction sought with a large enough effect in the repeat runs; an effect the other way counts as inactive or inconclusive; also: % is scaled to controls: 0 for no effect and ±100 for the full control effect); details: ARE-bla HepG2 viability, CellTiter-Glo ATP luminescence, 16 h; max response: hits give low values
Summary of the method: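 ARE-bla HepG2 cells (2,000/well) rested 5 hrs at 37C/5% CO2, then exposed to compounds in DMSO for 16 hrs. Viability was read in the same wells as intracellular ATP by luminescence, 30 min at room temperature after reagent addition.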

O=C(O)c1ccccc1C(c1ccc(O)cc1)c1ccc(O)cc1
inactive: outcome [1] | outcome [2] | outcome [3] | outcome [4] | Potency [5] | outcome [6] | outcome [7] | outcome [8] | Potency [9] | Potency [10] | Potency [11] | Potency [12] | Potency [13] | Potency [14] | Potency [15] | Potency [16] | Potency [17] | Potency [18] | Potency [19] | max response [20] -7.19% and 7.52%

O=S(=O)(O)c1ccccc1
inactive: outcome [1] | outcome [2] | outcome [3] | outcome [4] | Potency [5] | outcome [6] | outcome [7] | outcome [8] | Potency [9] | Potency [10] | Potency [11] | Potency [12] | Potency [13] | Potency [14] | Potency [15] | Potency [16] | Potency [17] | Potency [18] | Potency [19] | max response [20] 11%

c1ccc2scnc2c1
inactive: outcome [1] | outcome [2] | outcome [3] | outcome [4] | Potency [5] | outcome [6] | outcome [7] | outcome [8] | Potency [9] | Potency [10] | Potency [11] | Potency [12] | Potency [13] | Potency [14] | Potency [15] | Potency [16] | Potency [17] | Potency [18] | Potency [19] | max response [20] -3.11%

O=C1CCc2ccccc2O1
inactive: outcome [1] | outcome [2] | outcome [3] | outcome [4] | Potency [5] | outcome [6] | outcome [7] | outcome [8] | Potency [9] | Potency [10] | Potency [11] | Potency [12] | Potency [13] | Potency [14] | Potency [15] | Potency [16] | Potency [17] | Potency [18] | Potency [19] | max response [20] 2.06%

Cc1cccc(O)c1
inactive: max response [20] 2.52% and 7.45%

C/C=C\c1ccc(OC)cc1
inactive: outcome [1] | outcome [2] | outcome [3] | outcome [4] | Potency [5] | outcome [6] | outcome [7] | outcome [8] | Potency [9] | Potency [10] | Potency [11] | Potency [12] | Potency [13] | Potency [14] | Potency [15] | Potency [16] | Potency [17] | Potency [18] | Potency [19] | max response [20] -0.534%
